The list is not random: actives were taken first. Their share in the collection is about 1.3%.
cytoskel mod – modifiers of F-actin cytoskeleton organization, primary screen, imaging, HUVEC, phalloidin staining, high-content imaging | HUVEC TNFa F-actin phalloidin imaging | inhibition, % at 2 µM | 0.18% of 91,000 active | AID 836, 2007;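 active = inhibition above the batch mean plus 3 SD and confirmed as a hit by visual image inspection, cut at about 30% in these data, passing the limit was not always enough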
S1P2 agonist – S1P2 receptor agonists, primary screen, cell-based. Sphingosine 1-phosphate receptor 2 (Homo sapiens), O95136. S1P2-expressing cell line, agonist reporter read-out. activation, % at 4.5 µM. 0.46% of 97,000 active. AID 729, 2007; in the data active = activation above about 16%
GALR2 ag – GALR2 receptor agonists, primary screen, cell-based | Galanin receptor type 2 (Homo sapiens), O43603 | GALR2-expressing cells, agonist activation read-out | activation, % (test concentration not listed) | 0.48% of 140,000 active | AID 803, 2007; in the data active = activation above about 5%, passing the limit was not always enough
Target sequence (O43603 whole entry, looked up): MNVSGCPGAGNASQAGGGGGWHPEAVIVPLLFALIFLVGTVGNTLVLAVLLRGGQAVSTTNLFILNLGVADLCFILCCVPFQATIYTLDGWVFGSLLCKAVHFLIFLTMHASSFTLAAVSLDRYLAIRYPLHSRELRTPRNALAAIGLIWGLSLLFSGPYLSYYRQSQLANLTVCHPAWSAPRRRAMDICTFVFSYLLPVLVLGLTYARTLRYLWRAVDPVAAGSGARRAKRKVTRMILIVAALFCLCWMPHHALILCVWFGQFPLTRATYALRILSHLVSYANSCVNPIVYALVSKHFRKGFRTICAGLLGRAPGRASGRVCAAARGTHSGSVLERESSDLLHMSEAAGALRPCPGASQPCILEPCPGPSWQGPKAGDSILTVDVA
S1P2 antag – human S1P2 receptor antagonists, primary screen, cell-based. inhibition, % at 5 µM. cell-based S1P2 antagonist assay, inhibition at 5 uM. AID 736, 2007. 0.21% of 97,000 active. Sphingosine 1-phosphate receptor 2 (Homo sapiens), O95136; in the data active = inhibition above about 45%;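 also: CRE beta-lactamase reporter cells expressing human S1P2 stimulated with S1P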
GALR2 blocker – GALR2 antagonists in receptor-expressing cells, primary screen | Galanin receptor type 2 (Homo sapiens), O43603 | antagonist mode | inhibition, % at 4 µM | 0.39% of 140,000 active; in the data active = inhibition above about 27%;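 also: cells stimulated with galanin 1-16 at roughly its EC80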
GALR2 agon conf – GALR2 agonists, retest of hits, confirmation, cell-based; 10% of 460 active; activation, % at 5.6 µM; shares compounds with GALR2 ag; GALR2-expressing cells, agonist activation; in the data active = activation above about 8.4%
BLA act counter – activators of NFAT-driven beta-lactamase reporter, confirmation, counter-screen for GALR2 agonist project, CHO NFAT-bla cells, FRET readout; shares compounds with GALR2 ag; beta-lactamase FRET activation; activation, % at 5.6 µM; 10% of 460 active; AID 865, 2007;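 active = activation above the screen-wide mean activation plus 3 SD, cut at about 8% in these data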
A number is an active result; – = inactive; · = no result given.

SMILES | cytoskel mod | S1P2 agonist | GALR2 ag | S1P2 antag | GALR2 blocker | others
CC1=C(C(=O)OC(C)C)C(c2cccc([N+](=O)[O-])c2)n2c(cc(=O)[nH]c2=S)N1 (stereo unspecified) | · | · | – | · | –
Brc1ccc(-c2ccc(/C=N/Nc3nncc(-c4ccccc4)n3)o2)cc1 | – | – | – | – | –
O=C(N/N=C/c1c[nH]c2ccccc12)c1[nH]c2ccc(Br)cc2c1-c1ccccc1 | · | · | 8.1 | · | –
COc1ccc2cc(C(=O)NCCO)sc(=O)c2c1OC | – | – | – | – | –
Cn1nnnc1SCC(=O)NC(=O)Cc1ccccc1 | – | – | – | – | –
COc1ccc(Cn2c(-c3ccc(OC)cc3)nc3c(c(=O)c4ccccc4n3C)c2=O)cc1 | · | · | – | · | –
Cc1sc2nc(SCc3nc4ccccc4[nH]3)n(Cc3ccco3)c(=O)c2c1C | – | 17 | – | – | –
Cn1nnnc1SCC(=O)NCCCc1ccccc1 | – | – | 12 | – | – | GALR2 agon conf=–;BLA act counter=–
CCCCn1c(-c2ccccc2)cnc1SCC(=O)NCCc1ccc(OC)c(OC)c1 | · | – | – | – | –
O=C(/C=C/c1ccco1)Nc1cc(Cl)ccc1C(=O)O | · | · | 12.0 | · | – | GALR2 agon conf=–;BLA act counter=–
N#Cc1c(NC(=O)c2ccccc2Cl)n(Cc2ccccc2)c2nc3ccccc3nc12 | · | · | 8.2 | · | – | GALR2 agon conf=–;BLA act counter=–
CC(Cc1ccccc1)C(=O)N[C@@H](CO)Cc1ccccc1 (stereo partly specified) | · | · | 23 | · | – | GALR2 agon conf=–;BLA act counter=–
Cn1cccc1C(=O)OCC(=O)Nc1cc(C(C)(C)C)nn1-c1ccccc1 | 72 | – | – | – | –
O=C(CSc1nnnn1-c1cccc(Cl)c1)Nc1ccc2c(c1)CCC2 | · | · | 8.8 | · | – | GALR2 agon conf=–;BLA act counter=–
O=C(Nc1ccc2c(c1)OCO2)C1CCCN1C(=O)OCc1ccccc1 (stereo unspecified) | · | · | – | · | –
COc1ccc(Cn2c(-c3ccc(C)cc3)nc3c(c(=O)c4ccccc4n3C)c2=O)cc1 | · | · | 5.1 | · | –
Clc1cc(Cl)cc(Nc2ncn[nH]2)c1 | – | – | – | – | –
Cc1ccc(-n2c(C)cc(C(=S)N3CCOCC3)c2C)cc1C | – | – | – | – | –
CCCCCCc1cc2cc(-c3nnc(-c4ccccc4OC)o3)c(=O)oc2cc1O | – | – | – | – | –
COc1ccc(N(CC(=O)N/N=C/c2ccc(-c3ccc([N+](=O)[O-])cc3)o2)S(=O)(=O)c2ccc(C)cc2)cc1Cl | – | – | – | 50.4 | –
CN(C)c1ccc(/C=N/NC(=O)CN(c2ccccc2Cl)S(C)(=O)=O)cc1Br | – | 17 | – | – | –
Cc1ccc(/C=N/n2c(C3CCCCC3)n[nH]c2=S)s1 | · | · | – | · | –
Nc1c(C(=O)NCc2ccccc2)c2nc3ccccc3nc2n1CCCN1CCOCC1 | · | · | 16.2 | · | – | GALR2 agon conf=10.6;BLA act counter=22.6
COc1ccc(NC(=O)COc2ccccc2)c(OC)c1 | – | – | 16 | – | – | GALR2 agon conf=–;BLA act counter=–
COC(=O)c1cn(NC(=O)c2cccc(F)c2)c(=O)c2ccccc12 | · | – | 18.4 | – | – | GALR2 agon conf=–;BLA act counter=–
SMILES | cytoskel mod | S1P2 agonist | GALR2 ag | S1P2 antag | GALR2 blocker | others
COc1cc2c(cc1OC)-c1cc(Nc3ccc4c(c3)OCCO4)nc(=O)n1CC2 | – | 20 | – | – | –
COc1ccc(OC)c(Nc2nc(N)nc(CSc3nnc(N)s3)n2)c1 | – | – | 17 | – | – | GALR2 agon conf=–;BLA act counter=–
S=C(c1ccc(-c2ccccc2Cl)o1)N1CCCCC1 | · | · | – | · | –
COc1coc(C(O)CN)cc1=O (stereo unspecified) | · | · | – | · | –
O=C(Nc1ccccc1-c1nnn(CC(=O)N2CCCc3ccccc32)n1)c1ccc(Cl)cc1 | – | – | 27.7 | – | – | GALR2 agon conf=–;BLA act counter=–
O=c1c2c3c(sc2nc2n1CCCC2)CCCC3 | – | – | – | – | –
Cc1cccc(-n2c(SCc3cc(=O)n4ccsc4n3)nc3ccccc32)c1 | – | 26 | – | – | –
COc1cc2c(cc1OC)C(c1ccc(-c3ccc(Cl)c(Cl)c3)o1)=NCC2 | – | 18.7 | – | – | –
NC(=O)C1CC(=O)N(c2ccc(OCC(=O)Nc3cccc(C(F)(F)F)c3)cc2)C1 (stereo unspecified) | – | – | – | – | – | GALR2 agon conf=–;BLA act counter=–
O=C(CSc1ccc2nnc(-c3cccc(F)c3)n2n1)N1CCCc2ccccc21 | · | · | 9.1 | · | – | GALR2 agon conf=9.7;BLA act counter=–
COC(=O)c1cc(OC)c(OC)cc1NC(=O)c1oc2ccccc2c1C | 32 | – | – | – | –
O=C1[C@@H]2Cc3c([nH]c4ccccc34)[C@@H](c3ccccc3)N2C(=O)[C@@H]2Cc3c([nH]c4ccccc34)[C@@H](c3ccccc3)N12 | · | · | – | · | –
CCCCC(=O)Nc1cccc(NC(=O)c2ccc(Br)o2)c1 | – | – | – | – | – | GALR2 agon conf=–;BLA act counter=–
CCOC(=O)c1[nH]c2c(c1C)C(=O)CC(c1ccc(OCC)c(OC)c1)C2 (stereo unspecified) | – | – | – | – | –
CCC(C)C(NC(=O)c1ccccc1NC(=O)c1ccc(OC)cc1)C(=O)NCc1ccco1 (stereo unspecified) | – | – | 14 | – | – | GALR2 agon conf=–;BLA act counter=–
CN(C)S(=O)(=O)c1ccc(Cl)c(NC(=O)COC(=O)C2CSC3(C)CCC(=O)N23)c1 (stereo unspecified) | · | · | – | · | –
Cc1csc(NC(=O)CSc2nnc(CCNC(=O)c3cccs3)n2C)n1 | – | – | – | – | –
C=CCOc1ccc(C2/C(=C(\O)c3ccc(F)cc3)C(=O)C(=O)N2CCCN(C)C)cc1 (stereo unspecified) | – | – | 8.3 | – | – | GALR2 agon conf=–;BLA act counter=–
CCN(CC)S(=O)(=O)c1ccc(C)c(NC(=O)CSc2nc3ccc(C)cc3[nH]2)c1 | · | · | – | · | –
CCN(CC)c1ccc2c(c1)oc(=O)c1c(Cl)cc(=O)oc12 | – | – | 20 | – | – | GALR2 agon conf=–;BLA act counter=12
O=C(NCCCn1ccnc1)c1nn2c(C(F)(F)F)cc(-c3ccc(Br)cc3)nc2c1Cl | · | · | – | · | –
CCn1cc(C2=NOC(C(=O)Nc3cc(C)nn3-c3ccccc3)C2)c(C)n1 (stereo unspecified) | · | · | 11.1 | · | – | GALR2 agon conf=–;BLA act counter=–
CCOc1ccccc1N=c1oc2cc(O)ccc2cc1C(=O)NCC1CCCO1 (stereo unspecified) | – | 17.7 | 65.6 | – | – | GALR2 agon conf=–;BLA act counter=–
c1coc(CN(Cc2ccco2)c2ncnc3c2oc2ccccc23)c1 | – | – | – | – | – | GALR2 agon conf=–;BLA act counter=–
O=c1ccn(-c2cccc(C(F)(F)F)c2)nc1-c1ccn(-c2cccc(Cl)c2)n1 | – | 28 | – | – | –
SMILES | cytoskel mod | S1P2 agonist | GALR2 ag | S1P2 antag | GALR2 blocker | others
Fc1cc(Br)ccc1Nc1nc2ccccc2n2nnnc12 | · | · | 6.1 | · | –
CC1CC(C)CN(CCOc2ccc(Br)cc2)C1 (stereo unspecified) | · | · | – | · | –
Cc1nc(NCc2ccco2)c2c(C)c(C)sc2n1 | – | – | – | – | –
CC(C)CNC(=S)NC(=O)c1ccc(F)cc1 | · | · | – | · | –
N#CC(c1ccc(Cl)cc1)c1ccc2c(C(F)(F)F)cc(C(F)(F)F)nc2n1 (stereo unspecified) | – | – | – | 69 | –
O=[N+]([O-])c1ccccc1N/N=C/c1c[nH]c2ccccc12 | – | – | – | – | –
COc1ccc(N(CC(=O)N/N=C/c2ccc(-c3ccc([N+](=O)[O-])cc3)o2)S(=O)(=O)c2ccc(C)cc2)cc1 | · | · | – | · | –
O=C(C1CCCN(CCCc2ccccc2)C1)N1CCCCC1 (stereo unspecified) | · | · | – | · | –
